Measurements reported in the supplement of paper PMC5734697.

System: Caenorhabditis elegans
Test: growth (movement index) relative to DMSO control, secondary screen (log2 fold change); higher = more growth (less anthelmintic activity)
Conditions: 10 µM, 5 days, 20 °C, stage: L1 start
Description: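 C. elegans growth assay: synchronised L1 larvae (~20 per well) in S-complete medium with HB101 E. coli were grown in 96-well plates with Pathogen Box compound at 10 µM (1% DMSO) for 5 days at 20 °C. Motility/growth was quantified by whole-plate movie imaging (INVAPP/Paragon movement index). The score is the log2 fold change of the median movement of 5 replicate wells (on different plates) relative to DMSO-only wells. The secondary screen retested the top 20 hits with the same library material (n = 5, 10 µM).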

| SMILES | growth (log2) |
| --- | --- |
| CC1(C)OB(O)c2ccc(C3=NOC(c4cc(Cl)c(F)c(Cl)c4)(C(F)(F)F)C3)cc21 (configuration not stated) | -0.316 |
| CCc1nn(C)c(C(=O)NCc2ccc(Oc3ccc(C)cc3)cc2)c1Cl | -10.6 |
